GDH-TPI inh: counter-screen for M. tuberculosis FBA inhibitors: GDH-TPI coupled enzymes; GDH-TPI coupled enzyme counterscreen, NADH absorbance; inhibition, % at 4.8 µM; actives 1.2% (n = 360,000); AID 588335; in the data active = inhibition above about 30%;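 note: 0% = DMSO wells and 100% = wells lacking the enzyme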
Mtb hypoxia inh: reduces hypoxia-regulated biosensor signal in M. tuberculosis; M. tuberculosis hypoxia-regulated fluorescent reporter, fluorescence; fluorescence inhibition, % (test concentration not listed); actives 0.1% (n = 300,000); AID 1159583; in the data active = fluorescence inhibition mostly above about 23%, no sharp cut-off; inactive = mostly below about 17%
DUSP3 inh: DUSP3 (human) phosphatase inhibition; P51452; recombinant VHR phosphatase, pNPP absorbance; inhibition, % at 13.3 µM; actives 0.52% (n = 290,000); AID 1654; in the data active = inhibition above about 50%
Mtb bLac sens: beta-lactam sensitization of Mtb H37Rv | M. tuberculosis H37Rv growth with meropenem, percent inhibition | inhibition, % at 25 µM | actives 0.27% (n = 330,000) | AID 434955; call rule not given here;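 note: growth measured after seven days incubation then overnight dye step; 0% = bacteria only wells and 100% = bacteria with antibiotic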
FBA Mtb inh: Mtb fructose-bisphosphate aldolase inhibition; inhibition, % at 1 µM; purified M. tuberculosis FBA, fluorescence read-out; P9WQA3; AID 588726; actives 2.3% (n = 360,000); in the data active = inhibition above about 27%;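 note: 0% = vehicle and 100% = reference inhibitor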
Target sequence (P9WQA3 whole entry, looked up): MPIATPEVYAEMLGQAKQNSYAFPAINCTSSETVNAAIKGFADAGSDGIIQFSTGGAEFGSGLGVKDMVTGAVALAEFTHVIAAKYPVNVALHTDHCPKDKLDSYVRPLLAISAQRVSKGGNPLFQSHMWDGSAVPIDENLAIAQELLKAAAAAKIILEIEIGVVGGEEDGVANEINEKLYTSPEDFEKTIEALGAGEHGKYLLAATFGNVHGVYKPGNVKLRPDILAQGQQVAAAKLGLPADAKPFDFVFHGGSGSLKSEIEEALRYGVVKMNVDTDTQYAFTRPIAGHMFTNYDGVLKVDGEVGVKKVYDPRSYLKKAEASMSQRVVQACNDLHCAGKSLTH
Numbers without * were called inactive; . = not tested or not shown; + = active, no number. Shown are actives, neighbours in structure and some others; about 3.6% of the full set was active somewhere.

SMILES | GDH-TPI inh | Mtb hypoxia inh | DUSP3 inh | Mtb bLac sens | FBA Mtb inh
CCOc1cc(C(=O)N/N=C/C(Br)=C/c2ccccc2)cc(OCC)c1OCC | 31.5* | . | -6.7 | -4.3 | -3.1
Cn1c2ccccc2c2cc(/C=N/NC(=O)c3ccc(N)cc3)ccc21 | 35.9* | . | 15.0 | 28.5 | 15.1
COc1cccc(/C=C(\C#N)c2nc3ccccc3[nH]2)c1OCC(=O)O | 35.0* | 3.8 | -13.1 | 2.8 | 4.7
O=C(N/N=C/c1cccs1)c1c[nH]c2ccccc12 | 38.2* | . | 4.3 | 1.8 | 1.1
Cc1c(C)c2c(OCC(=O)N[C@@H](CC(C)C)C(=O)O)cc3c(c2oc1=O)CCC(C)(C)O3 | 18.4 | -5.3 | 2.4 | 2.4 | +
CN(C)c1oc(-c2ccccc2Cl)nc1C#N | 9.6 | 0.4 | 14.6 | 0.7 | 19.8
Cc1nc(-c2cccc(S(=O)(=O)N3CCCCC3)c2)cs1 | -10.3 | -12.3 | 13.3 | -9.3 | 3.9
O=C(CCSc1nnc(-c2ccccc2)o1)N1CCOCC1 | 3.7 | 40.4* | -10.0 | 96.0 | 4.6
S=c1[nH]c(-c2ccccc2)cn1N=Cc1cccnc1 | . | 3.8 | . | . | .
Cc1ccc(C)c(NC(=O)CN2C(=O)NC(C)(c3ccc4c(c3)OCCO4)C2=O)c1 (configuration not stated) | -2.1 | 33.9* | . | -3.2 | -1.7
CSc1ccc(/C=C/C(=O)N2CCN(c3ccccn3)CC2)cc1 | 32.3* | 4.5 | 9.6 | 45.9 | 5.0
CN(C)c1oc(-c2ccco2)nc1C#N | 16.0 | 11.4 | 22.2 | -5.6 | 127.3*
Cc1cccc(/C=N/NC(=O)c2ccc3c(c2)OCCO3)c1O | 23.5 | . | 16.5 | 4.0 | 1.4
CN(C)c1ccc(/C=N\NC(=O)c2ccc(Cn3cc(Cl)cn3)cc2)cc1 | 35.2* | . | 8.6 | 9.7 | -0.2
COc1cc(C(=O)N/N=C/c2cn(Cc3ccccc3)c3ccccc23)ccc1O | 37.1* | . | 10.1 | 0.1 | -0.7
Cc1ccc(C(=O)N/C(=C\c2cccnc2)c2nc3ccccc3[nH]2)cc1 | 28.7 | 1.7 | -7.5 | -6.0 | 2.4
C=C1C(C)C2C(Cc3ccccc3)NC(=O)[C@]23OC(=O)C=CC(O)CCCC(C)CC=CC3C1O (some centres not stated) | . | 4.2 | . | . | .
COc1ccccc1CNC(=O)c1cc(-c2ccncc2)nc2c(Cl)cccc12 | 2.0 | 3.8 | 2.3 | -2.6 | 0.1
O=C(NCCN1C(=O)S/C(=C\c2ccccc2F)C1=O)C1=COCCO1 | 42.0* | 8.3 | . | 1.8 | 3.0
Cn1c2ccccc2c2cc(/C=N/NC(=O)c3ccccc3F)ccc21 | 47.0* | . | 32.2 | 65.6 | 11.8
O=C(C[n+]1ccccc1)NN=Cc1ccc(C(=O)O)cc1 | . | 7.4 | . | . | .
COc1ccc(-n2nc(C(=O)NCC(=O)NC3CCCC(C)C3C)c3ccccc3c2=O)c(OC)c1 (configuration not stated) | -3.9 | 35.4* | 35.8 | 11.3 | 1.1
CN1C(=O)C2C(C1=O)C(c1ccc(Br)cc1)N1C(=O)c3ccccc3NC(=O)C21 (configuration not stated) | . | 1.3 | . | . | .
COc1ccc2cc3cc(C(=O)NCc4ccco4)oc3nc2c1 | 20.2 | -0.5 | -12.5 | 54.8 | 140.3*
Cc1cccc(NC(=O)CCC(=O)NN=Cc2ccc(O)cc2O)c1 | . | 7.0 | . | . | .
SMILES | GDH-TPI inh | Mtb hypoxia inh | DUSP3 inh | Mtb bLac sens | FBA Mtb inh
O=C(NCC1CCCO1)C1CCC(N2C(=O)c3ccccc3C2=O)CC1 (configuration not stated) | 4.1 | 16.2 | 24.0 | 5.1 | 1.4
CCOc1ccc2nc(N3CCC(C(=O)NC4CCCCC4)CC3)sc2c1 | 7.0 | -5.1 | -25.6 | 81.7 | 1.4
CC(C=NNC(=O)c1ccncc1)=Cc1ccc(C(C)C)cc1 | . | -2.0 | . | . | .
CCOc1ccc(/C=N/NC(=O)c2ccc(Cn3cc([N+](=O)[O-])cn3)o2)cc1 | 42.5* | . | 10.7 | -2.8 | -5.2
CN1c2ccccc2-c2nc3ccccc3n2C1c1cccs1 (configuration not stated) | 4.1 | 2.9 | 14.1 | 4.1 | +
CCOC(=O)c1cc2nc(-c3ccccc3)cc(C)n2n1 | 7.5 | -3.4 | 23.3 | -2.5 | 8.2
Cn1cccc1/C=N/NC(=O)c1ccccn1 | 30.9* | . | 4.8 | 99.0 | -0.9
Cc1ccc(C)c(NC(=S)N(CCc2nc3cc(C)c(C)cc3[nH]2)Cc2cccnc2)c1 | 2.5 | 2.6 | 52.7* | -0.8 | 0.2
Nc1ccc(-c2nc3ncccc3o2)c(O)c1 | 58.6* | -0.4 | 24.0 | 63.0 | +
Cc1c(N/C=C/C(=O)C(F)(F)F)c(=O)n(-c2ccccc2)n1C | 11.2 | 5.3 | 6.3 | -2.4 | -0.4
